Test results taken from PubChem BioAssay (NCI).
Where “and” joins values, the source holds several entries; their conditions need not be identical. Equal values may be shown once. The panel holds about 83,000 compounds, 20% with a hit somewhere; the sample as a whole holds those more often.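 Step 1: grow cells in 96-well plates. Step 2: add test compound at a single concentration. Step 3: incubate 48 h. Step 4: record percent growth.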 Calls of active or inactive are those of the source. How the source made its calls: active means growth percent below 10; inactive means the rest.

Tests used:
Test in all cases: NCI-60 one-dose screen, 48 h (100 = growth as untreated, 0 = no growth, -100 = all killed)
Settings in all cases: 10 µM unless noted
NCI-H23 lung = tested on: NCI-H23 lung
NCI-H226 lung = tested on: NCI-H226 lung
NCI-H322M lung = tested on: NCI-H322M lung
NCI-H460 lung = tested on: NCI-H460 lung
HOP-92 NSCLC = tested on: HOP-92 NSCLC
NCI-H522 lung = tested on: NCI-H522 lung
A549/ATCC NSCLC = tested on: A549/ATCC NSCLC
786-0 renal = tested on: 786-0 renal
COLO 205 colon = tested on: COLO 205 colon
HOP-62 NSCLC = tested on: HOP-62 NSCLC

Measured: growth

CCOC(=O)c1c(-c2ccc(OC)cc2)c(C#N)c2c(C#N)c(N)nn2c1N
inactive: NCI-H23 lung 62.2% | NCI-H226 lung 61.5% | NCI-H322M lung 80.9% | HOP-92 NSCLC 15.4% | A549/ATCC NSCLC 36.4% | 786-0 renal 45.3% | COLO 205 colon 18.6%
active: NCI-H460 lung 9.75% | NCI-H522 lung -6.29%

CC(C)(C)CC(N)=O
inactive: NCI-H23 lung 100% | NCI-H226 lung 95.6% | NCI-H322M lung 108% | HOP-62 NSCLC 89.4% | NCI-H460 lung 103% | NCI-H522 lung 111% | A549/ATCC NSCLC 97.6% | 786-0 renal 101% | COLO 205 colon 109%

CCOC(=O)n1cc(-c2nonc2-c2cn(C)c3ccc(OC)cc23)c2cc(F)ccc21
inactive: NCI-H23 lung 76.1% | NCI-H226 lung 78.3% | NCI-H322M lung 67.4% | HOP-62 NSCLC 72.6% | NCI-H460 lung 80.6% | NCI-H522 lung 74.4% | A549/ATCC NSCLC 56.5% | 786-0 renal 93.9% | COLO 205 colon 90.9%

COc1ccc(C2Nc3nc(SC)nc(N)c3N=C3c4ccccc4CCC32)cc1 (configuration not stated)
inactive: NCI-H23 lung 72.4% | NCI-H226 lung 107% | NCI-H322M lung 109% | HOP-62 NSCLC 102% | NCI-H460 lung 86.7% | NCI-H522 lung 90.9% | A549/ATCC NSCLC 102% | 786-0 renal 93.6% | COLO 205 colon 112%

COc1cc2c(cc1OCCCOC1=C=C=C(c3ccc4c(c3)c3cc(-c5ccc(OCCCOc6cc7c(cc6OC)C(=O)N6CCC[C@H]6C=N7)cc5)ccc3n4S(=O)(=O)c3ccc(C)cc3)C=C1)N=C[C@@H]1CCCN1C2=O
active: NCI-H522 lung -8.9%
115% (inactive) and 1.63% (active): 786-0 renal
inactive: NCI-H23 lung 36.7% | NCI-H226 lung 22.8% | NCI-H322M lung 216% | HOP-62 NSCLC 116% and 54.5% | NCI-H460 lung 15.5% | A549/ATCC NSCLC 56.4% | COLO 205 colon 49%

Cc1cc(N2CCN(CC(=O)Nc3ccc4c(ccn4Cc4ccccc4)c3)CC2)nc(N2CCCCCC2)n1
inactive: NCI-H23 lung 53.2% | NCI-H226 lung 57.4% | NCI-H322M lung 77.9% | HOP-62 NSCLC 59.8% | NCI-H460 lung 40% | NCI-H522 lung 62.4% | A549/ATCC NSCLC 46.3% | 786-0 renal 79.4% | COLO 205 colon 30.6%

Cc1ccc(-c2nc([P+](c3ccccc3)(c3ccccc3)c3ccccc3)c(Nc3ccccc3)o2)cc1
inactive: NCI-H226 lung 20.2%
active: NCI-H23 lung -6.49% | NCI-H322M lung 4.01% | HOP-62 NSCLC -16.4% | NCI-H460 lung -45.3% | NCI-H522 lung -33.5% | A549/ATCC NSCLC 4.95% | 786-0 renal -24.5% | COLO 205 colon -62.8%

COc1ccc(/C=N/C2=C(C#N)C(c3ccccc3)c3c(ccc4ccccc34)O2)cc1 (configuration not stated)
active: NCI-H522 lung 2.3% | COLO 205 colon 0.29%
inactive: NCI-H23 lung 36.9% | NCI-H226 lung 33.8% | NCI-H322M lung 40.9% | HOP-62 NSCLC 35.5% | NCI-H460 lung 15.5% | A549/ATCC NSCLC 41.9% | 786-0 renal 29.2%

OCc1cc(CN2CCCCC2)c(O)c2ncccc12
inactive: NCI-H23 lung 75.8% | NCI-H226 lung 67.5% | NCI-H322M lung 25.9% | HOP-62 NSCLC 35.8% | NCI-H460 lung 20.7% | NCI-H522 lung 80.7% | A549/ATCC NSCLC 57.8% | 786-0 renal 57.9% | COLO 205 colon 47%

CCN1CCN(C(=O)[C@]23CC[C@@H](C)[C@H](C)[C@@H]2C2=CC[C@@H]4[C@@]5(C)CCC(=O)C(C)(C)[C@@H]5CC[C@@]4(C)[C@]2(C)CC3)CC1
active: HOP-62 NSCLC 9.82% | NCI-H460 lung -55.1% | NCI-H522 lung -53.4% | 786-0 renal -40.1% | COLO 205 colon -50.9%
inactive: NCI-H23 lung 21.4% | NCI-H226 lung 35.7% | NCI-H322M lung 10.2% | A549/ATCC NSCLC 19.9%

COC(=O)c1c2c(c(C)[n+]([O-])c1C)C(=O)C(NCCN1CCOCC1)=CC2=O
active: COLO 205 colon 6.73%
inactive: NCI-H23 lung 59.7% | NCI-H226 lung 103% | NCI-H322M lung 72.5% | HOP-62 NSCLC 101% | NCI-H460 lung 55.4% | NCI-H522 lung 87.5% | A549/ATCC NSCLC 91.3% | 786-0 renal 89.9%

Cc1nonc1-c1ccc2c(c1)OCO2
inactive: NCI-H23 lung 91.5% and 112% | NCI-H226 lung 94.3% | NCI-H322M lung 113% and 124% | HOP-62 NSCLC 123% and 106% | NCI-H460 lung 106% | NCI-H522 lung 102% and 103% | A549/ATCC NSCLC 90.6% and 98.2% | 786-0 renal 104% and 107% | COLO 205 colon 114% and 140%

Cc1ccc(C(=O)Nc2nc3c(s2)CN(Cc2ccccc2)CC3)cn1
inactive: NCI-H23 lung 80.5% | NCI-H226 lung 88.8% | NCI-H322M lung 92.9% | HOP-62 NSCLC 88.5% | NCI-H460 lung 101% | NCI-H522 lung 65.9% | A549/ATCC NSCLC 75.4% | 786-0 renal 85.1% | COLO 205 colon 87.4%
